ATXN viability – Viability Counterscreen for Primary qHTS for Inhibitors of ATXN expression. S2 cells (HEK-293 line with an ATXN2-luciferase reporter) viability, CellTiter-Fluor protease fluorescence, 24 h. Potency, µM (titrated, usually from 56.7 µM), most hits filed as cytotoxic. hit rate 0.49% among 400,000; further: nearly all actives have a fitted effect of over 40% in size
ATXN2 expr inh – Primary qHTS for Inhibitors of ATXN expression. HEK-293 ATXN2-luciferase reporter, luminescence, 24 h. Potency, µM (series often up to 57 µM), inactives show at the highest dose activity change, negative = inhibition, hits mostly inhibitors. hit rate 0.72% among 360,000. AID 1745845, 2022; further: on the % scale 0 is the no-effect control and ±100 the full control effect; nearly all actives have a fitted effect of over 55% in size
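ATXN2-luciferase reporter cells (luciferase flanked by upstream and downstream ATXN2 gene portions) were treated 24 h at 37 °C with compounds at up to 57 uM. SteadyGlo luminescence gave expression; GF-AFC fluorescence gave viability.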
HepG2 tox-1 – qHTS for Inhibitors of TGF-b: Cytotox Counterscreen; HepG2 CAGA-GFP viability, ATP luminescence, 18 h; Potency, µM (doses to about 46.1 µM), for inactives: at the top dose activity change, negative = cytotoxicity, actives largely listed as cytotoxic; hit rate 0.76% among 410,000; AID 588856, 2011
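HepG2 CAGA-GFP cells (1000/well, DMEM with 1% FBS) received compound, then TGF-beta at 500 pg/mL final, and were incubated 18 hours at 37 degrees C. Viability was read by CellTiter-Glo luminescence. Media-only wells were set as complete cell-killing and DMSO as no toxicity.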
HT1080 IDH1KD tx – qHTS for induction of synthetic lethality in tumor cells producing 2HG: qHTS for the HT-1080-IDH1KD cell line; Potency, µM (top dose mostly 46.1 µM), inactives show at the top dose activity, negative = toxicity, most hits filed as cytotoxic; HT-1080 IDH1 knockdown viability, ATP luminescence, 48 h; hit rate 2% among 360,000;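 further: 0% = DMSO wells and -100% = cell-free medium wells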
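After a 2 h attachment period, IDH1KD HT-1080 cells took pin-transferred compound for 48 h at 37 °C; ATP-based luminescence after 10 min room-temperature reagent incubation reported viability.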
HT1080-NT tox – qHTS for induction of synthetic lethality in tumor cells producing 2HG: qHTS for the HT-1080-NT fibrosarcoma cell line | Potency, µM (titrated, usually from 46.1 µM), inactives show at the highest dose activity, negative = less viability, actives largely listed as cytotoxic | hit rate 1.6% among 360,000 | AID 686970, 2013 | HT-1080-NT fibrosarcoma viability, CellTiter-Glo ATP luminescence, 48 h;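 further: NT is the 2HG producing partner of a matched IDH1 knockdown line; 0% = DMSO-treated cells and -100% = media-only wells without cells; nearly all actives have a fitted effect of over 55% in size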
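HT-1080-NT fibrosarcoma cells (2HG-overproducing), 750 cells/well in RPMI with 5% FBS, dosed after 2 h and incubated 48 h at 37C. CellTiter-Glo luminescence normalized to DMSO and no-cell wells; concentration-response curves fitted and classed.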
TGFb inhibitor – qHTS for Inhibitors of TGF-b; HepG2 CAGA-GFP TGF-b/SMAD3 reporter, GFP fluorescence, 18 h; TGF-beta stimulated, 500 pg/mL final; Potency, µM (doses to about 46.1 µM), without a hit: at the highest dose activity, negative = inhibition, usual class: inhibitors; hit rate 1.2% among 410,000; further: on the % scale 0 is the no-effect control and ±100 the full control effect; nearly all actives have a fitted effect of over 65% in size
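HEPG2 CAGA-GFP cells (1000/well, DMEM with 1% FBS) were pre-incubated 2 h at 37 degrees C, given compound by pin tool, then stimulated with TGF-beta at 500 pg/mL final for 18 h before per-cell GFP fluorescence imaging.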
TGFb CAGA inh – qHTS for Inhibitors of TGF-b: Confirmation of Cherry Picks. HepG2 CAGA-GFP TGF-b reporter, GFP fluorescence, 18 h; cells stimulated with TGF-beta, 500 pg/mL. hit rate 63% among 1,600. shares compounds with TGFb inhibitor. AID 720534, 2013. Potency, µM (top dose mostly 46.1 µM), inactives show at the top dose activity, negative = inhibition, most hits filed as inhibitors; further: on the % scale 0 is the no-effect control and ±100 the full control effect; nearly all actives have a fitted effect of over 65% in size
HepG2 tox-2 – qHTS for Inhibitors of TGF-b: Cytotox Counterscreen for Cherry Picks. Potency, µM (top dose mostly 46.1 µM), for the others: top-dose activity, negative = cytotoxicity, most hits filed as inhibitors. shares compounds with TGFb inhibitor. hit rate 27% among 1,600. HepG2 CAGA-GFP viability, ATP luminescence, 18 h; cells stimulated with TGF-beta, 500 pg/mL; further: on the % scale 0 is the no-effect control and ±100 the full control effect; nearly all actives have a fitted effect of over 70% in size
TGFb CCL64 inh – qHTS for Inhibitors of TGF-b: CCL64 Cells Orthogonal Assay for Cherry Picks; shares compounds with TGFb inhibitor; CCL64 CAGA-GFP reporter, TGF-b stimulated, GFP fluorescence, 18 h; Potency, µM (doses to about 46.1 µM), without a hit: at the highest dose activity, negative = inhibition, most hits filed as inhibitors; hit rate 41% among 1,600; AID 720536, 2013; further: nearly all actives have a fitted effect of over 65% in size
COP TGFb inh – qHTS for Inhibitors of TGF-b: Hit Validation in HepG2 Cells using COP promoter; shares compounds with TGFb inhibitor; HepG2 COP-GFP TGF-b reporter, GFP fluorescence, 18 h; cells stimulated by added recombinant TGF-beta; Potency, µM (titrated, usually from 46.1 µM), inactives show at the highest dose activity, negative = inhibition, hits mostly inhibitors; hit rate 3% among 1,600; further: nearly all actives have a fitted effect of over 70% in size
* = called active by the depositor; [ ] = another dose, or the depositor's remark. Hits are enriched below; roughly 3.9% of the tested compounds scored in any of these assays. The call rests on the fitted dose curve; in most records, active means well fitted curve in the direction sought with a large enough effect; inconclusive means small, poorly fitted or top-dose-only effect, or another doubt; inactive means no such curve, though single readings can be large; an effect the other way counts as inactive or inconclusive. Potency means the concentration at half of the fitted maximal effect.

How did CCCC(=O)N1CCc2cc(OC)c(OC)cc2C1COc1ccc2c(C)cc(=O)oc2c1 (stereo unspecified) do in these assays?
ATXN viability: inconclusive; ATXN2 expr inh: -5%; HepG2 tox-1: -5%; TGFb inhibitor: 1%

How did CC=Cc1cc2c(c(=O)o1)C(=O)C(O)C(C)O2 (stereo unspecified) do in these assays?
ATXN2 expr inh: inconclusive; HepG2 tox-1: -17%; HT1080 IDH1KD tx: inconclusive; HT1080-NT tox: -19%; TGFb inhibitor: 11µM*; TGFb CAGA inh: 5.2µM*; HepG2 tox-2: 21µM*; TGFb CCL64 inh: inconclusive; COP TGFb inh: 20%

What do the screens show for `CCOC(=O)c1[nH]c2c(c1C)C(=O)CC(c1ccco1)C2` (stereo unspecified)?
ATXN viability: inconclusive; ATXN2 expr inh: -17%; HepG2 tox-1: 4%; HT1080 IDH1KD tx: 0.92µM*; HT1080-NT tox: 1µM*; TGFb inhibitor: inconclusive; TGFb CAGA inh: 7.3µM*; HepG2 tox-2: 9%; TGFb CCL64 inh: 2.1µM*; COP TGFb inh: inconclusive

What do the screens show for `Cc1ccc(SCC(=O)Nc2cc([N+](=O)[O-])ccc2O)cc1`?
ATXN viability: inactive; ATXN2 expr inh: 12%[11.3 µM]; HepG2 tox-1: -31%; HT1080 IDH1KD tx: -24%; HT1080-NT tox: -17%; TGFb inhibitor: 18µM*; TGFb CAGA inh: 4.6µM*; HepG2 tox-2: inconclusive; TGFb CCL64 inh: inconclusive; COP TGFb inh: 82%

How did O=C1NC(Cc2ccc(O)cc2)c2nc3cc(F)c(F)cc3c(=O)n2-c2cc3ccccc3cc21 (stereo unspecified) do in these assays?
ATXN2 expr inh: inconclusive; HepG2 tox-1: -20%; HT1080 IDH1KD tx: 18µM*; HT1080-NT tox: inconclusive; TGFb inhibitor: 16µM*; TGFb CAGA inh: inconclusive; HepG2 tox-2: inconclusive; TGFb CCL64 inh: inconclusive; COP TGFb inh: 62%

What do the screens show for `CN(N)c1nc(C(F)(F)F)nc2ccccc12`?
ATXN viability: inactive; ATXN2 expr inh: 12%; HepG2 tox-1: 7%; HT1080 IDH1KD tx: 1%; HT1080-NT tox: 8%; TGFb inhibitor: 16%

How did O=C(CSC1=NNC(c2ccccn2)S1)Nc1ccc(C(F)(F)F)cc1 (stereo unspecified) do in these assays?
ATXN viability: inactive; ATXN2 expr inh: inconclusive; HepG2 tox-1: -23%; HT1080 IDH1KD tx: 4.1µM*; HT1080-NT tox: 15µM*; TGFb inhibitor: inconclusive; TGFb CAGA inh: -20%; HepG2 tox-2: -22%; TGFb CCL64 inh: inconclusive; COP TGFb inh: -1%

What do the screens show for `CCOC(=O)CNC(=O)CSc1nnc(Cn2c(=O)sc3ccccc32)n1-c1ccccc1C`?
ATXN viability: inactive; ATXN2 expr inh: 2%; HepG2 tox-1: -29%; HT1080 IDH1KD tx: -29%; HT1080-NT tox: 3%; TGFb inhibitor: inconclusive; TGFb CAGA inh: inconclusive; HepG2 tox-2: -5%; TGFb CCL64 inh: 4%; COP TGFb inh: 1%

What do the screens show for `O=C(Nc1ccccc1)N1CCN(Cc2ccc(Cl)cc2)CC1`?
ATXN viability: inconclusive; HepG2 tox-1: -4%; HT1080 IDH1KD tx: 9%; HT1080-NT tox: 7%; TGFb inhibitor: 1%

What do the screens show for `COc1ccc(-c2csc(NC(=O)c3ccccc3NS(=O)(=O)c3ccc(C)cc3)n2)cc1`?
ATXN viability: inactive; ATXN2 expr inh: inconclusive; HepG2 tox-1: -44%; HT1080 IDH1KD tx: inconclusive; HT1080-NT tox: inconclusive; TGFb inhibitor: 3.5µM*; TGFb CAGA inh: 6.5µM*; HepG2 tox-2: 9.2µM*; TGFb CCL64 inh: 5.2µM*; COP TGFb inh: 46%

What do the screens show for `CC(=O)NC(Cc1ccc([N+](=O)[O-])cc1)C(=O)NCC(N)C(=O)c1ccccc1` (stereo unspecified)?
HT1080 IDH1KD tx: -3%; HT1080-NT tox: -2%

Results for C=CCn1c(=O)/c(=C/c2ccc(O)cc2)s/c1=C(/C#N)c1nnc2n1CCCCC2 ?
ATXN viability: inactive; ATXN2 expr inh: -27%; HepG2 tox-1: -5%; HT1080 IDH1KD tx: 18%; HT1080-NT tox: 2%; TGFb inhibitor: 5%

Results for CC(C)C[C@H]1CNC(=S)N1C[C@H]1CCCN1C[C@H](Cc1ccc(O)cc1)N1C[C@H](Cc2ccc(O)cc2)N(CCc2ccccc2)C1=S ?
ATXN2 expr inh: inconclusive; HepG2 tox-1: -40%; HT1080 IDH1KD tx: 21µM*; HT1080-NT tox: 21µM*; TGFb inhibitor: 10µM*; TGFb CAGA inh: inconclusive; HepG2 tox-2: 15µM*; TGFb CCL64 inh: 4.6µM*; COP TGFb inh: 78%

What do the screens show for `COc1ccc(/C=C/c2c(-c3ccc(OC)cc3)oc3ccc(-c4ccc(OC)cc4)cc23)cc1`?
ATXN viability: inactive; ATXN2 expr inh: -1%; HepG2 tox-1: 15%; HT1080 IDH1KD tx: -2%; HT1080-NT tox: -6%; TGFb inhibitor: 16%

What do the screens show for `COc1ccccc1-n1cc([C@@H]2C[C@H]3CN(c4ccccc4)C(=O)[C@]34CCCN24)cn1`?
ATXN viability: inconclusive; ATXN2 expr inh: inconclusive; HepG2 tox-1: 0%; HT1080 IDH1KD tx: 5.8µM*; HT1080-NT tox: inconclusive; TGFb inhibitor: 5µM*; TGFb CAGA inh: 0.73µM*; HepG2 tox-2: inconclusive; TGFb CCL64 inh: 5.2µM*; COP TGFb inh: 27%

Screening results deposited in PubChem by National Center for Advancing Translational Sciences (NCATS).
